Results on 39 compounds are retold here after PubChem BioAssay (NCI).

Compounds without any hit were thinned out: in the full panel of roughly 83,000, 20% have a hit.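 Negative percent growth values reflect cell death: -40 means 40% of the cells present at the start died, and -100 means all died.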 Calls of active or inactive are those of the source. Rule for the calls: active = growth percent below 10; inactive = the rest.

For the assay, the system named is HOP-62 NSCLC. Briefly: NCI-60 one-dose screen, 48 h (100 = growth as untreated, 0 = no growth, -100 = all killed). The conditions noted are these: 10 µM unless noted.
Consider `NCCNc1nc2ccccc2c2c(=O)c3cc(F)cc(Cl)c3sc12`, for which the growth was -51.7% (active).

Take `C=C1C(=O)O[C@H]2[C@H]1CC/C(COC(=O)/C=C\C(=O)O)=C\CC[C@@]1(C)O[C@@H]21`: the growth is 99.2% (inactive).

Turning to `COc1ccccc1C(=O)/C=C/c1ccccc1`, the growth was 86.9% (inactive).

Turning to `Cn1cc([C@@H]2Nc3ccc4[nH]ncc4c3[C@H]3[C@H]4CCC(C4)[C@H]32)c(C(F)(F)F)n1`, the growth was 53% (inactive).

`N#Cc1c(N)nc2c(c1N)C(c1ccc(F)cc1)c1ccc(N)cc1O2` (centres undefined): the growth was 113% (inactive).

`O=C(CN1C=NC2C(N3CCOCC3)=NC=NC21)c1ccc(Br)cc1` (centres undefined): the growth is 103% (inactive).

For the compound `CCCCN1CCN(c2ccc3nc(-c4ccc5nc(-c6ccc(OCC)cc6)[nH]c5c4)[nH]c3c2)CC1`, the growth was 46.2% (inactive).

For the compound `CCN(CCO)CCNc1ccc(C)c2sc3cc(Cl)ccc3c(=O)c12`, the growth is 38.5% (inactive).

Turning to `Cc1nn(-c2nc3ccccc3[nH]2)c2c1C(c1ccc(OCC(N)=O)cc1)CC(=O)N2` (centres undefined), the growth was 100% (inactive).

On to `COC(=O)/C(CCC=C(C)C)=C1\[C@@H](OC(C)=O)C[C@@]2(C)[C@H]1C[C@@H](O)[C@H]1[C@@]3(C)CC[C@H](NCCO)[C@@H](C)[C@@H]3CC[C@@]12C`, for which the growth is 106% (inactive).

With `CCCc1c(C)c2sc(=O)[nH]c2[nH]c1=O`, the growth was 107% (inactive).

Take `O=C(/C=C/c1ccc(Cl)cc1)c1ccc(Nc2nc(NCCO)nc(Nc3ccc(Cl)cc3)n2)cc1`: the growth was 80.3% (inactive).

In the case of `COc1cccc2c(=O)c3c(sc12)c(NCCCNCCO)nc1ccccc13`, the growth is 44.4% (inactive).

For `CCCCc1ccc(NS(=O)(=O)c2cc3c4c(c2)CCN4C(=O)CC3)cc1`, the growth was 8.96% (active).

Take `O=C1/C(=C/c2ccc(O)cc2)COc2ccc(O)cc21`: the growth was 114% (inactive).

Regarding `Cc1cc(Nc2ccc(OCc3ccccc3)cc2)nc2cc(O)ccc12`, the growth is 57.7% (inactive).

Turning to `O=C(c1nc2ccccc2[nH]1)C1[C@@H](c2cccc(O)c2)C2CC3CCCCC3N2[C@@]12C(=O)Nc1cc(Cl)ccc12` (some centres undefined), the growth is 60.3% (inactive).

As to `O=c1oc2ccc(Br)cc2c(=O)n1-c1ccc(Br)cc1F`, the growth was -4.63% (active).

On to `O=C(/C=C/c1ccc(C(F)(F)F)cc1)c1ccc(Nc2nc(NCCO)nc(N3CCOCC3)n2)cc1`, for which the growth was 33% (inactive).

As to `C#CCn1cc(C=C2C(=O)N(C)C(=O)N(C)C2=O)c2cc(Cl)ccc21`, the growth was 107% (inactive).

For `COc1ccc(/C=C2/SC(=O)N(CC(=O)N3CCN(c4cc5c(cc4F)c(=O)c(C(=O)O)cn5C4CC4)CC3)C2=O)cc1`, the growth was 97.6% (inactive).

For `CCOC(=O)C1=C(C)N=c2s/c(=C\c3ccccc3O)c(=O)n2C1c1ccc(OC)c2ccccc12` (centres undefined), the growth was 29.2% (inactive).

Consider `Nc1ccc(-c2ccc(-c3ccccc3N)c3[nH]c4ccccc4c23)cc1`, for which the growth is 42.1% (inactive).

For the compound `CCOC(=O)c1c2c(n3cccc(Cl)c13)C(=O)c1ncccc1C2=O`, the growth is 41.9% (inactive).

As to `O=C(Nc1ccc(C23CC4CC(CC(c5ccccc5)(C4)C2)C3)cc1)c1cccs1`, the growth is 119% (inactive).

Turning to `Cc1ccc2sc3c(NCCCNCCO)nc4ccccc4c3c(=O)c2c1`, the growth was 50.9% (inactive).

`COc1ccccc1N1CCN(C(CNS(=O)(=O)c2ccc(Cl)cc2)c2cccnc2)CC1` (centres undefined): the growth was 94% (inactive).

Consider `CCn1c(-c2nonc2Nc2ccc(OC)cc2)nc2ccccc21`, for which the growth was 115% (inactive).

As for `O=C(Nc1ccc(N2CCNCC2)cn1)c1[nH]ncc1Nc1ncnc2sc3c(c12)CCC3`, the growth was 76.2% (inactive).

Consider `O=C(/C=C/c1cccc(Cl)c1)OCc1ccc2cc1OCC#C/C=C\C#CCO2`, for which the growth was 100% (inactive).

As for `C[n+]1c2ccccc2nc2ccc(NCCO)cc21`, the growth is 98.1% (inactive).

With `Nc1nc2c(ncn2[C@@H]2O[C@H](CS)[C@@H](O)[C@H]2O)c(=O)[nH]1`, the growth was 100% (inactive).

Turning to `Cn1c(C(=O)c2cccc3ccccc23)nc2ccccc21`, the growth was 18.6% (inactive).

`CC/C(=C(\CC)c1ccc(OCC[N+](C)(C)C)cc1)c1ccc(OC)cc1`: the growth is 62.4% (inactive).

With `O=C(Nc1ccc(F)cc1F)c1cc(I)ccc1O`, the growth was 2.05% (active).

Regarding `CC(C)Cn1c2c(c(=S)[nH]c1=O)CCC2`, the growth is 102% (inactive).

For `CNCCNc1nc2ccccc2c2c(=O)c3cccc(C)c3sc12`, the growth is 25.6% (inactive).

As to `COC(=O)c1c2c(c(C)[n+]([O-])c1C)C(=O)C(NCc1ccc(F)c(F)c1)=CC2=O`, the growth is 33.1% (inactive).

On to `O=C(Cn1cc(COc2ncnc3c2cnn3-c2ccccc2)nn1)Nc1ccccn1`, for which the growth was 91.5% (inactive).
